Screening data (PubChem BioAssay)
The sample as a whole holds a higher share of hits than the screen did.
Pf Dd2 growth: qHTS Primary assay for Inhibitors of Plasmodium falciparum Dd2 growth in vitro; P. falciparum Dd2 growth, SYBR Green, 72 h; Potency, µM (highest dose often 28.9 µM), inactives show at the highest dose activity, negative = inhibition, usual class: inhibitors; AID 1347417, 2020; 120,000 compounds, 4.3% hits; active = well fitted inhibition curve with a large enough effect;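 also: plate controls were DMSO vehicle for no effect and reference drug for full effect; nearly all actives have a fitted effect of over 65% in size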
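Infected erythrocytes (Dd2, 0.3% parasitemia, 2.5% hematocrit final) are added to compound in RPMI-1640/Albumax II medium, grown 72 h at 37C in low oxygen, then lysed with saponin/Triton-X containing SYBR Green and read by fluorescence.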
Numbers without * were called inactive; i = inactive; [ ] = another dose, or the depositor's remark. Potency is read from the fitted curve at half-maximal effect.

SMILES	Pf Dd2 growth
OCC1(Cc2ccccc2Cl)CCN(Cc2cc3ccccc3o2)CC1	8.9µM*
COc1cccc(-c2ccc(CN3CCN(c4cc(Cl)ncn4)C(=O)C3)cc2)c1	-23%
CN(C)CC1(O)CCN(C(=O)Cn2cc(C(=O)C3CC3)c3ccccc32)C1 (stereo not given)	-5%
CCC(=O)N1CCCN(S(=O)(=O)c2ccccc2)CCC(=O)NCC1	10%
COc1ccc(-c2noc(-c3nc(C(C)C)no3)n2)cc1OC	i
COc1ccc(NC(=O)C(=O)NCCc2ccccc2)cc1OC	28%
CCn1ccc(C(=O)N2CCC3(CCC3NC(=O)COC)CC2)n1 (stereo not given)	10%
Cc1cc(-c2cc3[nH]ccc3c(C(=O)NCc3c(C)cc(C)[nH]c3=O)n2)ccn1	-22%[44.1 µM]
COc1cccc(-c2cccc(COc3cnc4c(ccn4CC(=O)O)c3)c2)c1F	i
COCCNC(=O)[C@@H]1CCC[C@@H](NCc2cccc3c2OCO3)CN(C)C(=O)C1	i
O=C(COc1ccccc1)N1C[C@@H](CO)[C@H](c2ccccn2)C1	0%
Cc1noc([C@@H]2CC(F)(F)CN2C(=O)c2cc(C)oc2C)n1	-28%
O=C(Cn1c(=O)n(Cc2ccc(C(=O)NCc3ccccc3Cl)cc2)c(=O)c2ccccc21)Nc1ccc(F)c(Cl)c1	10µM*
CCN1CCN(CCNc2ncncc2-c2nc(-c3ccccc3)no2)CC1	0%
O=C(CC1CCN(C(=O)c2ccc(F)c(F)c2)C1)NCc1ccccc1 (stereo not given)	-10%
Cc1cccc(CCN2CCC3(CC2)C(C(=O)O)CC(=O)N3C)n1 (stereo not given)	-19%
O=C(Nc1ccc(F)cc1)N1CCN2C(=O)N(C3CCOCC3)C[C@H]2C1	10%[44.1 µM]
CCOc1ccccc1CN1CCCCCCNC(=O)CC1c1ccccc1 (stereo not given)	11µM*
O=C(NCC(F)F)C1CCCN(c2nc3ncccc3o2)C1 (stereo not given)	-14%[44.1 µM]
CNC(=O)c1ccc(Nc2nnc(-c3ccc(C)c(S(=O)(=O)N(C)C)c3)c3ccccc23)cc1	-11%
CNC(=O)[C@@H](c1ccccc1)N1CCC[C@H]1C(=O)N1CCC[C@@H]1COC	4%[44.1 µM]
O=C1OCC2(CCN([S+](=O)([O-])c3ccccc3F)C2)N1CCN1CCOCC1 (stereo not given)	i
COCCNC(=O)[C@@H]1C[C@@H](c2ccc(F)cc2)N([S+](=O)([O-])c2cccnc2)C1	-3%[44.1 µM]
O=C(c1ccc(-c2ccccc2)cc1)N1C[C@@H]2C[C@H](C1)c1ccc(NS(=O)(=O)c3cccc(F)c3)c(=O)n1C2	-21%
Fc1ccccc1-c1cnc2n[nH]c(-c3ccc4c(c3)OCO4)c2n1	i
SMILES	Pf Dd2 growth
CC(=O)Nc1cccc(-c2ccnc(-c3nnc(C)n3CCc3ccccc3)c2)c1	7.9µM*
CCn1ccc(C(=O)NCC2Cn3cccc3C(=O)N2CC(C)C)n1 (stereo not given)	-19%
CCOc1ccc(-c2nnc(SCC(=O)NC(C)CC)nc2-c2ccc(OCC)c(OC)c2)cc1OC (stereo not given)	i
COc1cccc(C(=O)Nc2ccccc2-c2nnc(-c3cccc(OC)c3)o2)c1	i
CCn1c(=N)n(CC(O)COc2ccccc2)c2ccccc21 (stereo not given)	7.1µM*
COC(=O)c1ccccc1NC(=O)C1CCCN(c2ncnc3onc(C)c23)C1 (stereo not given)	-2%
COc1ccc(-c2nc(CSc3nncn4c3cc3occc34)c(C)o2)cc1	10µM*
CC1CCc2nc(NC(=O)COc3ccc(C(C)(C)C)cc3)sc2C1 (stereo not given)	72%
O=C(NCc1ccc(Cl)nc1)c1ccc2ccnn2c1	i
CCOc1cc(=O)n2c(c1C(=O)Nc1cccc(C)c1)CCCC2	22%
COc1ccc(-n2ncc(C(=O)N3CCOCC3)c2C2CCN(C(=O)OC(C)(C)C)CC2)cc1	41%
CCCNC(=O)CCSc1nc(-c2ccc3c(c2)OCO3)cc(C(F)(F)F)n1	5µM*
CCN(Cc1ccncc1)Cc1cn(-c2ccccc2)nn1	-15%
Cc1cc(C(=O)N2C[C@@H](CO)[C@H](c3ccccn3)C2)no1	-25%
CCOC(=O)c1[nH]c2c(c1Cc1ccccc1)C(=O)CC(c1ccc(Cl)cc1)C2 (stereo not given)	10µM*
O=C(c1ccccc1OCC1CCCN(Cc2ccsc2)C1)N1CCCC1 (stereo not given)	-3%
Cc1noc([C@@H]2CC(F)(F)CN2C(=O)COc2ccccc2)n1	13%
O=C([C@@H]1C[C@H](Oc2ccccc2)CN1C(=O)CN1CCOCC1)N1CCOCC1	6%
C1CNC(c2nc(C3CCOCC3)no2)C1 (stereo not given)	55%
COc1cccc(CNC(=O)Cn2c(N3CCc4ccccc4C3)nc(C)cc2=O)c1	-20%
C#CCNC(=O)C[C@@H]1C[C@@H](C(C)C)[C@H](CNC(=O)NC2CCCCC2)C=C1C	-5%[44.1 µM]
COc1ccc(OC(=O)CSc2nnc(-c3ccc(F)cc3)o2)cc1	14%
O=C(Cc1ccc(C(F)(F)F)cc1)N1CC(COc2ccccc2)C2(C1)CN(C(=O)c1cn[nH]c1)C2 (stereo not given)	i
COc1ccc(Cl)cc1NC(=O)CCC1CCCN(C(=O)c2ccoc2C)C1 (stereo not given)	4µM*
CCOc1ccc(C2c3c(-c4ccccc4O)n[nH]c3C(=O)N2Cc2cccnc2)cc1OC (stereo not given)	i
SMILES	Pf Dd2 growth
COc1cccc(CN2CCCOCCNC(=O)CC2)c1OC	-29%
COc1ccc(CN2CCCC3(C2)NC(=O)c2ccccc2O3)cc1 (stereo not given)	i
Cc1ccc2c(n1)N(C)[C@H](CO)CCN(Cc1ccc(F)cc1)C2	-3%[44.1 µM]
O=C(c1cccc(F)c1)N1CCN2C(=O)N(C3CCCCC3)C(=O)[C@@H]2C1	i
O=C(CCNc1c(-c2ccc(F)cc2)nc2cnccn12)NC1CCCC1	20%
COCC1CN(C(C)=O)CC12CCN(C(=O)NCc1ccco1)CC2 (stereo not given)	29%
OCc1ccc(CN2C[C@H](O)C[C@H]2c2nc(Cc3ccc(F)cc3Cl)no2)o1	-4%[44.1 µM]
O=C1CN(C(=O)CCC(=O)N2CCC(CCOc3ccccc3F)C2)c2ccccc2N1 (stereo not given)	i
Cn1cc(-c2cn[nH]c2)c2nc(COc3ccccc3)cn2c1=O	i
O=C(Nc1ccc(F)cc1)C1CCCN(c2ncnc3c2nc2n3CCCCC2)C1 (stereo not given)	-20%
c1cnc(N2CC[C@H](c3nnc(-c4ccncc4)o3)C2)nc1	-22%[44.1 µM]
Cc1ccc(Cn2c(SCc3ccc(C(=O)NC4CCCC4)cc3)nc3ccncc32)cc1	11µM*
N#Cc1ccc(C(=O)N2CCCCCCNC(=O)CC2)cc1	1%
COC(=O)[C@@H]1Cc2c([nH]c3ccccc23)[C@H]2C[C@@H](NCCCn3ccnc3)C[C@@H](c3cccc(Cl)c3)N21	2.2µM*
COc1ccccc1N1CCN(C(=O)CSc2nc(-c3ccc(C(C)C)cc3)no2)CC1	0.35µM*
COC(=O)c1c(-c2ccc(Cl)cc2)noc1N1CCN(c2cccc(C(F)(F)F)c2)CC1	7.1µM*
COCCNC(=O)Cn1cccc1-c1nc(-c2ccc(OC)c(F)c2)no1	-3%
CC(=O)N1CCC(N2CC[C@H](c3nnc(-c4ccco4)o3)C2)CC1	-25%[44.1 µM]
Cc1cccc(CC(=O)N2[C@@H]3CC[C@H]2CC(NC(=O)c2ccncc2)C3)c1 (stereo not given in full)	10%
COc1ccccc1-c1nc(-c2nnn3c2COC(c2ccccc2Cl)C3)no1 (stereo not given)	-5%
